Experiment [1] is described as follows: cAMP Responsive Elements (CRE) small molecule antagonists, cell-based qHTS assay: qHTS cell viability counter screen (AID 2060913). Also: nearly all actives have a fitted effect of over 40% in size. A digest of the protocol: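 CRE-bla HEK293T cells (2,000/well, 18 h) given compound plus NKH477 0.25 uM final for 3 h at 37C; viability counter-screen by CellTiter-Glo luminescence in same wells after 30 min.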
Background: qHTS replaces the single test concentration by a dilution series.

The nature of experiment [2]: cAMP Responsive Elements (CRE) small molecule agonists, cell-based qHTS assay: qHTS cell viability counter screen (AID 2060914). Also: nearly all actives have a fitted effect of over 50% in size. Put shortly: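 In the same wells as the reporter read, viability of CRE-bla HEK 293T cells was quantified by CellTiter-Glo luminescence after a 3 h compound exposure.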

Inconclusive results are not listed. Values without a mark were called inactive. The source made the active and inactive calls. Calls follow the shape of the dose curve; as a rule, active = well fitted cell-killing curve with a large enough effect in the repeat runs; inconclusive = weak or mixed curves, or effect the other way; inactive = flat fitted curve, though single readings scatter.
% is scaled to controls: 0 for no effect and ±100 for the full control effect; potency is read from the fitted curve at half-maximal effect.

On to `Nc1ccn([C@@H]2O[C@H](CO)[C@@H](O)[C@@H]2O)c(=O)n1`, for which the Potency result in experiment [1] and in experiment [2] was “inactive” in each case.

Regarding `COc1ccc(OC(F)(F)F)cc1CN[C@H]1CCCN[C@H]1c1ccccc1`, the Potency result in experiment [1] and in experiment [2] was “inactive” throughout.

Consider `C=C(C)[C@@H]1CCC2=CC(=O)C[C@@H](C)[C@]2(C)C1`, for which the Potency result in experiment [1] and in experiment [2] was “inactive” each time.

Consider `COC(=O)c1ccc2cc(C(=O)OC)ccc2c1`, for which the viability change, negative = cytotoxic in experiment [1] was 9.85% [at 18.9 µM]. Further, the activity change, negative = cytotoxicity in experiment [2] is -17.3% [at 18.9 µM].

Take `Nc1nc(CC(=O)O)cs1`: the Potency result in experiment [1] and in experiment [2] was “inactive” each time.

Regarding `COc1cc2c(cc1OC)C(=O)CC2`, the Potency result in experiment [1] and in experiment [2] was “inactive” in each case.

In the case of `Cc1ccccc1Cl`, the Potency entry in experiment [1] and in experiment [2] was “inactive” throughout.

For the compound `O=Cc1ccccc1S(=O)(=O)O`, the Potency result in experiment [1] and in experiment [2] was “inactive” throughout.

On to `Nc1nc2c(ncn2COC(CO)CO)c(=O)[nH]1`, for which the Potency entry in experiment [1] and in experiment [2] was “inactive” in each case.

As to `CCCOC(=O)c1ccc(N)cc1`, the Potency entry in experiment [1] and in experiment [2] was “inactive” in each case.

For `CC1=C(C)C(=O)C(C(CCCCCC(=O)O)c2ccccc2)=C(C)C1=O` (configuration not stated), the Potency result in experiment [1] and in experiment [2] was “inactive” in each case.

`CC(C)CC(C)CC(C)CC(C)COC(=O)c1ccccc1C(=O)OCC(C)CC(C)CC(C)CC(C)C` (configuration not stated): the Potency result in experiment [1] and in experiment [2] was “inactive” each time.

In the case of `CC(C)(C)NC[C@H](O)COc1nsnc1N1CCOCC1`, the Potency result in experiment [1] and in experiment [2] was “inactive” in each case.

On to `CCCCCCCCCOC(C)=O`, for which the Potency result in experiment [1] and in experiment [2] was “inactive” in each case.

On to `CCCCCCc1ccc(O)cc1O`, for which the Potency entry in experiment [1] and in experiment [2] was “inactive” throughout.

As for `CN(C)[C@@H]1C(=O)C(C(N)=O)=C(O)[C@@]2(O)C(=O)C3=C(O)c4c(O)cccc4C[C@H]3C[C@@H]12`, the Potency result in experiment [1] and in experiment [2] was “inactive” each time.

On to `O=C(Oc1ccccc1C(=O)O)c1ccccc1O`, for which the Potency result in experiment [1] and in experiment [2] was “inactive” in each case.

In the case of `CCCCS`, the Potency result in experiment [1] and in experiment [2] was “inactive” in each case.

Take `O=C(O)c1ccc(S(=O)(=O)N(Cl)Cl)cc1`: the Potency entry in experiment [1] and in experiment [2] was “inactive” throughout.

Regarding `CCCCCCCCCCCCCCCCCC[N+](C)(C)C`, the Potency is 54.6 µM (active) in experiment [1] and 61.3 µM (active) in experiment [2].

As to `N#C[C@@H]1C[C@@H]2C[C@@H]2N1C(=O)[C@@H](N)C12CC3CC(CC(O)(C3)C1)C2`, the Potency entry in experiment [1] and in experiment [2] was “inactive” each time.

`CN1CCC(=C2c3ccccc3CCc3cccnc32)CC1`: the Potency result in experiment [1] and in experiment [2] was “inactive” in each case.

`O=C1CCCC1`: the Potency result in experiment [1] and in experiment [2] was “inactive” in each case.

As for `CN(C)CCOC(=O)COc1ccc(Cl)cc1`, the Potency entry in experiment [1] and in experiment [2] was “inactive” throughout.

On to `NCCCC(O)(P(=O)(O)O)P(=O)(O)O`, for which the Potency entry in experiment [1] and in experiment [2] was “inactive” throughout.

`Oc1c(I)cc(I)c2cccnc12`: the Potency entry in experiment [1] and in experiment [2] was “inactive” in each case.

Take `Cc1c(N)cccc1C(F)(F)F`: the Potency entry in experiment [1] and in experiment [2] was “inactive” in each case.

With `CCCCCCCCCCCc1ccccc1`, the Potency entry in experiment [1] and in experiment [2] was “inactive” throughout.

`COc1cc([N+](=O)[O-])ccc1N`: the Potency entry in experiment [1] and in experiment [2] was “inactive” in each case.

Turning to `FC(F)(Cl)C(F)(Cl)Cl`, the Potency entry in experiment [1] and in experiment [2] was “inactive” each time.

Regarding `CCOc1ccccc1O[C@H](c1ccccc1)[C@H]1CNCCO1`, the Potency entry in experiment [1] and in experiment [2] was “inactive” throughout.

As for `O=C(CCOCCOCCOCCOCCC(=O)Nc1c(I)cc(I)c(C(=O)O)c1I)Nc1c(I)cc(I)c(C(=O)O)c1I`, the Potency entry in experiment [1] and in experiment [2] was “inactive” throughout.

Turning to `CCCCCCCCCCCCCCCCC(=O)O`, the Potency entry in experiment [1] and in experiment [2] was “inactive” each time.

With `CC(C)C(=O)c1c(C(C)C)nn2ccccc12`, the Potency entry in experiment [1] and in experiment [2] was “inactive” each time.

Consider `Cc1ccsc1C(=CCCN1CCC[C@@H](C(=O)O)C1)c1sccc1C`, for which the Potency entry in experiment [1] and in experiment [2] was “inactive” throughout.

As for `CC(C)OC(=O)C(C(=O)OC(C)C)=C1SC=CS1`, the Potency result in experiment [1] and in experiment [2] was “inactive” throughout.

As for `COc1ccnc(CS(=O)c2nc3cc(OC(F)F)ccc3[nH]2)c1OC` (configuration not stated), the Potency entry in experiment [1] and in experiment [2] was “inactive” throughout.

With `CCCCOCCO`, the Potency result in experiment [1] and in experiment [2] was “inactive” each time.

As to `CCN(CC)CCOC(=O)C1(c2ccccc2)CCCC1`, the Potency result in experiment [1] and in experiment [2] was “inactive” each time.

For the compound `CN1CCN2c3ccccc3Cc3ccccc3C2C1` (configuration not stated), the Potency result in experiment [1] and in experiment [2] was “inactive” in each case.

`CC(C)CC(C)(O)C#CC(C)(O)CC(C)C` (configuration not stated): the Potency result in experiment [1] and in experiment [2] was “inactive” each time.

On to `CN1CCN(c2c(F)cc3c(=O)c(C(=O)O)cn(CCF)c3c2F)CC1`, for which the Potency entry in experiment [1] and in experiment [2] was “inactive” in each case.

Consider `CC(C)CCCC(C)NCCC(C)C` (configuration not stated), for which the Potency result in experiment [1] and in experiment [2] was “inactive” throughout.

In the case of `CCCCCCCCCCCCCBr`, the Potency result in experiment [1] and in experiment [2] was “inactive” in each case.

Take `Cc1ccc(O)c([N+](=O)[O-])c1`: the Potency entry in experiment [1] and in experiment [2] was “inactive” in each case.

Consider `O=C(OCC(O)CO)c1ccccc1Nc1ccnc2cc(Cl)ccc12` (configuration not stated), for which the Potency entry in experiment [1] and in experiment [2] was “inactive” each time.

On to `Cc1cc(=O)oc2cc(O[C@@H]3SC[C@@H](O)[C@H](O)[C@H]3O)ccc12`, for which the Potency result in experiment [1] and in experiment [2] was “inactive” in each case.

As for `O=C1OC2(c3ccccc31)c1ccc(O)c(Br)c1Oc1c2ccc(O)c1Br`, the Potency entry in experiment [1] and in experiment [2] was “inactive” throughout.

With `CC(C)(C)C1=CC(=O)C(C(C)(C)C)=CC1=O`, the Potency entry in experiment [1] and in experiment [2] was “inactive” in each case.

As for `CCCOc1sc(C(=O)N2CCC(c3cc(CN)ccc3F)CC2)c(C)c1Br`, the Potency in experiment [1] was 56 µM (active). In addition, the Potency entry in experiment [2] was “inactive”.

Consider `O=C1c2ccccc2C(=O)C1c1nc2ccccc2c(Br)c1O`, for which the Potency entry in experiment [1] and in experiment [2] was “inactive” throughout.

The values above are taken from PubChem BioAssay (Tox21).
